From the supplement of paper PMC13380429

The compounds below were run on Vero E6 infected with SARS-CoV-2 (assay: inhibition of SARS-CoV-2 cytopathic effect; higher = more antiviral protection, active = above 15). Conditions: 100 nM; 48 h.

SMILES | inhibition of SARS-CoV-2 cytopathic effect
Cc1cc(I)ccc1Nc1c(C(=O)NOCC2CC2)cc(F)c(F)c1F | 7.71% (inactive)
c1ccc2c(-c3cnn4cc(-c5ccc(N6CCNCC6)cc5)cnc34)ccnc2c1 | 1.29% (inactive)
CCCOc1ccc(S(=O)(=O)N2CCN(CCO)CC2)cc1-c1nc2c(CCC)cn(CC)c2c(=O)[nH]1 [mirodenafil] | -2.49% (inactive)
N#CC(c1ccnc(OCc2ccc(CN3CCOCC3)cc2)n1)c1nc2ccccc2s1 (stereo not given) | 1.92% (inactive)
C[C@@H]1CN(c2c(F)c(F)c3c(=O)c(C(=O)O)cn(C4CC4)c3c2F)C[C@H](C)N1 [orbifloxacin] | -5.64% (inactive)
COCC(=O)Nc1c(I)c(C(=O)NCC(O)CO)c(I)c(C(=O)N(C)CC(O)CO)c1I (stereo not given) [iopromide] | -0.01% (inactive)
O=C(c1ccccc1)C(O)c1ccccc1 (stereo not given) [benzoin] | -1.79% (inactive)
N=C(N)NCCCC[C@@H]1NC(=O)CCSSC[C@@H](C(N)=O)NC(=O)[C@@H]2CCCN2C(=O)[C@H](Cc2c[nH]c3ccccc23)NC(=O)[C@H](CC(=O)O)NC(=O)CNC1=O [eptifibatide] | 3.25% (inactive)
NNCCc1ccccc1 [phenelzine] | -0.27% (inactive)
O=C(Nc1ccc(C(O)(C(F)(F)F)C(F)(F)F)cc1)c1ccc(C(F)(F)F)cc1 | 0.25% (inactive)
Cc1ccc(Oc2ccccc2-c2csc(N=C3NCCCN3)n2)c(C)c1 [abafungin] | 1.28% (inactive)
Nc1c(S(=O)(=O)O)cc(Nc2cccc3ccccc23)c2c1C(=O)c1ccccc1C2=O | -2.22% (inactive)
Nc1ccc(S(=O)(=O)Nc2ccccn2)cc1 [sulfapyridine] | 0.38% (inactive)
C[C@H](Cc1ccc(OCC(=O)O)cc1)NC[C@H](O)c1cccc(Cl)c1 | 2.24% (inactive)
c1ccc(CNCc2ccc(CN3CCCNCCNCCCNCC3)cc2)nc1 | 3.41% (inactive)
NC1=N[C@@](c2cccc(-c3cncnc3)c2)(c2ccnc(C(F)F)c2)c2cccc(F)c21 | -1.46% (inactive)
CN(CCOP(=O)(O)O)C(=N)N [creatinol-phosphate] | 0.89% (inactive)
CCOc1ccc(-c2nc(-c3cccc4c3CCC4NCCO)no2)cc1OCC (stereo not given) | 1.13% (inactive)
O=C(Oc1ccc(Br)cc1)N1CCN2CCC1CC2 | 4.76% (inactive)
CC[C@H](C)n1cc(C)c2c(C(=O)NCc3c(C)cc(C)[nH]c3=O)cc(-c3ccc(N4CCNCC4)nc3)cc21 | 2.26% (inactive)

SMILES | inhibition of SARS-CoV-2 cytopathic effect
CCCCCCCN(CC)CCC[C@@H](O)c1ccc(NS(C)(=O)=O)cc1 (racemic) [ibutilide] | -2.19% (inactive)
Cc1ccc(Cl)c(Nc2ccccc2C(=O)O)c1Cl [meclofenamic-acid] | -1.96% (inactive)
COC(F)(F)C(Cl)Cl [methoxyflurane] | 4.68% (inactive)
O=P(O)(O)CN(CCN(CP(=O)(O)O)CP(=O)(O)O)CP(=O)(O)O | -0.33% (inactive)
O=C(NCCCNc1nc(Nc2cccc(NC(=O)N3CCCC3)c2)ncc1I)c1cccs1 | 0.52% (inactive)
C=C1CC[C@H](O)C/C1=C/C=C1\CCC[C@]2(C)[C@@H]([C@H](C)CCCC(C)(C)O)CC[C@@H]12 [calcifediol] | -3.43% (inactive)
C#Cc1cccc(Nc2ncnc3cc(OCCOC)c(OCCO)cc23)c1 | -2.61% (inactive)
O=C(O)c1ccc2c(c1)nc(Nc1cccc(Cl)c1)c1ccncc12 | -2.24% (inactive)
CCCCCCCCCCCCCCCC(=O)OC(CC(=O)[O-])C[N+](C)(C)C (stereo not given) [palmitoylcarnitine] | 0.35% (inactive)
CNc1ncc2cc(-c3cc(NC(=O)NCCC(C)(C)C)c(F)cc3C)c(C)nc2n1 | 5.54% (inactive)
Cc1ccc(OCCSc2ncccn2)c(Br)c1 | -1.08% (inactive)
NC(=O)c1ccc[n+]([C@@H]2O[C@H](COP(=O)([O-])OP(=O)(O)OC[C@H]3O[C@@H](n4cnc5c(N)ncnc54)[C@H](O)[C@@H]3O)[C@@H](O)[C@H]2O)c1 [nadide] | -0.81% (inactive)
CCN1CCN(C(=O)Cc2ccc(Nc3ncc(F)c(Nc4ccc(C(=O)Nc5ccccc5Cl)cc4)n3)cc2)CC1 [aurora-a-inhibitor-i] | -0.58% (inactive)
N[C@@H](CS)C(=O)O [L-cysteine] | -0.65% (inactive)
COc1cc(Br)c(Nc2nc(-c3c(C)nc4ncccn34)cs2)c(Br)c1 | 1.74% (inactive)
Cc1nc(Nc2ncc(C(=O)Nc3c(C)cccc3Cl)s2)cc(N2CCN(CCO)CC2)n1 [dasatinib] | -4.77% (inactive)
Cc1cc(O)c2c(c1)C(=O)c1cccc(O)c1C2=O [chrysophanic-acid] | 0.28% (inactive)
CC(=O)NC[C@H]1CN(c2ccc(N3CCOCC3)c(F)c2)C(=O)O1 [linezolid] | 2.87% (inactive)
c1coc(-c2nnc3sc(C4CCCCC4)nn23)c1 [cardionogen-1] | 0.69% (inactive)
O=C1NC(=O)c2c1c1c3ccccc3n3c1c1c2c2ccccc2n1C1CCC3O1 | -1.21% (inactive)
